58 compounds from PubChem BioAssay AID624291 (National Center for Advancing Translational Sciences (NCATS), 2012) can be followed below.

The whole screen tested about 350,000 compounds, of which about 220 (0.063%) were called active. About 4% were inconclusive and are not listed. Calls come from the whole dose curve; as a rule, active = well fitted activation curve with a large enough effect; inconclusive = small, poorly fitted or top-dose-only effect; inactive = no such curve, though single readings can be large or run the other way. Shown is part of a subset that was picked to be rich in actives. Entries that show only a call come without a potency.
Potency is the fitted concentration of half-maximal effect.

This assay in a line: qHTS for Activators of Integrin-Mediated Alleviation for Muscular Dystrophy. Note: nearly all actives have a fitted effect of over 60% in size. To be noted: alpha7betagal myoblasts, beta-gal FDG fluorescence, 48 h; series mostly up to 38.3 µM. In outline: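 Alpha7betagal+/- myoblasts (passage 13) were plated 16-24 hr, then exposed to compounds (1:260 dilution of DMSO stock) for 48 hours at 37C. After MPER lysis, β-galactosidase reporter activity was read as FDG fluorescence (ex 480/em 540) after 30 minutes.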
Regarding `CSc1ncnc2c1ncn2CCCNCc1ccco1`, the Potency result was “inactive”.
With `Nc1cc(=O)c2[nH]cnc2[nH]1`, the Potency entry is “inactive”.
`O=C(CCc1ccc(O)cc1)NN=Cc1cc(Br)ccc1O`: the Potency entry is “inactive”.
For `CNC(=S)N1CCC(NC(=O)C(Cc2ccc(F)cc2)NC(C)=O)CC1` (stereo not drawn), the Potency was 3.16 µM (active).
Under `CCN(CC)C(=O)C1=C(C)N(Cc2ccc(C(C)(C)C)cc2)C(=O)C(CC(=O)NCc2cccc3ccccc23)C1` (stereo not drawn) stands “inactive”; under `COc1ccc(-c2ccc(CN3C(CC(C)C)C(=O)N(Cc4cn(CC5CCCCC5)nn4)CCS3(=O)=O)cc2)cc1` (stereo not drawn), “inactive”; under `COc1cccc(NC(=O)N(C)C[C@@H]2Oc3ncc(Br)cc3C(=O)N([C@@H](C)CO)C[C@H]2C)c1`, “inactive”.
With `CCc1ccccc1NC(=O)CN1CCN(C(=O)c2cc(C3CC3)nn2-c2ccccc2)CC1`, the Potency entry is “inactive”.
In the case of `C[C@@H]1CCCCO[C@H](CN(C)Cc2ccccc2)[C@@H](C)CN([C@H](C)CO)C(=O)c2cc(NS(=O)(=O)c3ccc(Cl)cc3)ccc2O1` it was “inactive”.
In the case of `C[C@H]1CN([C@@H](C)CO)C(=O)CCCn2nncc2CO[C@@H]1CN(C)S(=O)(=O)c1cccc(C#N)c1` it was “inactive”; in that of `CCOC(=O)C1CCN(C(=O)c2ccc3c(=O)n4nc(Nc5ccccc5CC)sc4nc3c2)CC1`, “inactive”; in that of `O=C(NCCS(=O)(=O)N1CCN(c2ccccc2)CC1)c1cc(=O)c2ccccc2o1`, “inactive”.
Under `CC(=NNC(N)=O)C1CC2CCC1CC2` (stereo not drawn) stands “inactive”.
Regarding `Cc1ccc(CCNC(=O)CN2C(=O)CSc3ccc(S(=O)(=O)N4CCOCC4)cc32)cc1`, the Potency entry is “inactive”.
Under `O=C(CSc1ncn[nH]1)Nc1nc2c(F)c(F)c(F)cc2s1` stands “inactive”; under `COc1cc(C(=O)OCCCN2CCOCC2)cc(OC)c1OC`, “inactive”; under `Cc1ccc(CN(C)C[C@@H]2OCc3cnnn3CCCC(=O)N([C@@H](C)CO)C[C@H]2C)cc1`, “inactive”.
Take `CNC(=O)C[C@H]1C(=O)N(c2ccc(OC)cc2)C[C@@H]1Cc1ccccc1`: the Potency result is “inactive”.
Under `C[C@@H]1CN([C@@H](C)CO)C(=O)CCCn2nncc2CO[C@H]1CN(C)Cc1ccc(C(F)(F)F)cc1` stands “inactive”; under `COc1ccc(OC)c(NC(=O)C2CCCN2S(=O)(=O)c2ccc3c(c2)CC(C)N3C(C)=O)c1` (stereo not drawn), “inactive”; under `O[C@@H]1C[C@H](c2ccccc2)N(Cc2cccs2)C[C@H]1n1cc(C2CC2)nn1`, “inactive”.
Under `COc1ccc(-c2c(C#N)cnc(C)c2C)c(O)c1OC` stands “inactive”.
In the case of `O=C1c2ccccc2-c2ccccc2NC1O` (stereo not drawn) it was “inactive”.
On to `O=C(NN=Cc1ccc2c(c1)CCC2)c1ccccc1O`, for which the Potency entry is “inactive”.
In the case of `Cc1ccccc1C#CC1=CC(=O)CC(C)(C)C1` it was “inactive”; in that of `COc1ccc(NC(=O)c2cc(=O)[nH]c3ccccc23)cc1S(=O)(=O)N1CCOCC1`, “inactive”.
Under `COc1ccc(S(=O)(=O)N2CCC(C(=O)NCCC(=O)Nc3ccccc3OC)CC2)cc1` stands “inactive”; under `O=C(O)C1=C(C(=O)O)C2CCC1C2`, “inactive”; under `CC(=O)c1ccccc1NC(=O)COC(=O)C1COc2ccccc2O1` (stereo not drawn), “inactive”.
As to `CCOc1cc(/C=N/NC(=O)c2ccncc2)cc(Br)c1O`, the Potency entry is “inactive”.
In the case of `CC(OC(=O)c1cccc(S(=O)(=O)N2CCOCC2)c1)C(=O)NCC1CCCCC1` (stereo not drawn) it was “inactive”.
Under `Cc1cccc(C(=O)N[C@H](C(=O)NCc2cccs2)C(C)C)c1` stands “inactive”; under `CCC(Oc1ccccc1)C(=O)OCC(=O)Nc1c(C)nn(-c2ccccc2)c1C` (stereo not drawn), “inactive”.
In the case of `C#Cc1cc(N2CCN(C(=O)c3ccoc3)CC2)n2nc(-c3cccc(Cl)c3)cc2n1` it was “inactive”; in that of `CC1(C)OC(=O)C2=C(CC(c3ccccc3)OC2CCc2ccccc2)O1` (stereo not drawn), “inactive”; in that of `c1ccc2c(c1)nnn2-c1ccncc1`, “inactive”.
Consider `O=C(Nc1ccc2c(c1)[C@@H]1C[C@@H](CC(=O)N3CCCCC3)O[C@@H](CO)[C@@H]1O2)NC1CCCCC1`, for which the Potency entry was “inactive”.
Under `CCc1nnc(NC(=O)[C@@H](NC(=O)c2cccc(C)c2)C(C)C)s1` stands “inactive”.
Under `COc1ccc(-c2ccc3[nH]c4c(c3c2)CCN2C[C@H]3[C@H](C)ON(C)[C@H]3C[C@@H]42)cc1` stands “inactive”.
Under `Cc1ccc(-c2ccc(CN3C(C(C)C)C(=O)N(Cc4cn(CCC5OCCCO5)nn4)CCS3(=O)=O)cc2)cc1` (stereo not drawn) stands “inactive”; under `N#CCCN(C(=O)Nc1ccc(Cl)c(Cl)c1)C1CCCCC1`, “inactive”; under `C[C@@H]1CN([C@H](C)CO)S(=O)(=O)c2ccc(C#CC3CCCCC3)cc2O[C@H]1CN(C)C(=O)Cc1ccncc1`, “inactive”.
Consider `CC1(C2CC2)NC(=O)N(CC(=O)N2CCN(c3ccccc3F)CC2)C1=O` (stereo not drawn), for which the Potency result is “inactive”.
With `O=C(C[C@H]1C[C@@H]2c3cc(NC(=O)C4CCC4)ccc3O[C@@H]2[C@H](CO)O1)NC1CCCCC1`, the Potency result was “inactive”.
In the case of `O=S(=O)(c1cccc(C(F)(F)F)c1)N1c2ccccc2-n2cccc2C1c1cccnc1` (stereo not drawn) it was “inactive”.
Under `OCC1OC(n2cnc3c(N4CCCC4)ncnc32)C(O)C1O` (stereo not drawn) stands “inactive”; under `O=C(Nc1cc(F)ccc1F)c1ccc2c(=O)n3c(nc2c1)CCC3`, “inactive”.
Under `Cc1ccc(S(=O)(=O)N2C[C@H]3n4c(=O)ccc(=O)n4C[C@H](OC(=O)NC4CCCC4)[C@@]3(O)C2)cc1` stands “inactive”.
On to `CCCCN(C(C)=O)c1ccc2c(c1)C1CC2CCN1Cc1ccccc1` (stereo not drawn), for which the Potency result was “inactive”.
Under `CC1=C(C(=O)Nc2cccc(C(=O)NCC(C)c3ccccc3)c2)SCCO1` (stereo not drawn) stands “inactive”; under `CCc1nnc(NC(=O)c2ccco2)s1`, “inactive”; under `CCN(CC)C(=O)C1=C(C)N(Cc2ccc(OC)cc2)C(=O)C(CC(=O)NCc2ccco2)C1` (stereo not drawn), “inactive”.
For `O=C(NCCOc1ccccc1)N1[C@H]2CC[C@@H]1C=C(c1ccc(F)cc1OCc1ccccc1)C2`, the Potency result was “inactive”.
In the case of `COCOCCn1cc(CN2CCS(=O)(=O)N(Cc3ccc(-c4ccccc4)cc3)C(CC(C)C)C2=O)nn1` (stereo not drawn) it was “inactive”; in that of `Cc1ccn2c(-c3csc(Nc4ccc(C(=O)O)cc4)n3)c(C)nc2c1`, “inactive”; in that of `CCCc1ccc(S(=O)(=O)N2CCN(C(=O)c3cc(C)on3)CC2)cc1`, “inactive”.
For the compound `CCOC(=O)c1cnn2c(SC)ncnc12`, the Potency entry was “inactive”.
Consider `COc1ccc(NC(=O)N(C)C[C@H]2Oc3ncc(C#C[C@@H](C)O)cc3C(=O)N([C@H](C)CO)C[C@H]2C)cc1`, for which the Potency entry is “inactive”.
